# Measured values from PubChem BioAssay (NCI).
# Values joined by “and” are separate entries in the source; they are usually repeats but may differ in a detail not shown here. Equal entries are not always repeated. Compounds without any hit were thinned out: in the full panel of roughly 83,000, 20% have a hit.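 Percent growth is the endpoint: 0 to 100 indicates growth inhibition (40 means 60% inhibition), 0 means no net growth, and negative values indicate cell death.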 Active and inactive are the calls of the source. How the source made its calls: active means growth percent below 10; inactive means the rest.
# Tested on: MDA-MB-468 breast
# Experiment: NCI-60 one-dose screen, 48 h (100 = growth as untreated, 0 = no growth, -100 = all killed)
# Conditions: 10 µM unless noted
row,Structure (SMILES),growth
1,Cc1ccc(C(=O)Nc2ccc(CN3CCN(C)CC3)c(C(F)(F)F)c2)cc1C#Cc1cnc(N)c2ccccc12,-61.7% (active)
2,COC(=O)c1nc(=S)[nH]c(C(=O)OC)c1C(=O)c1ccc2ccccc2c1,90% (inactive)
3,C/C(=N\Nc1cc(C)c2cc(C)ccc2n1)c1ccccn1,-69% (active)
4,COC(=O)C1=C(C(=O)ONCCN(C)C)C2C=CC1(C(Cc1ccccc1)Nc1ccc(F)cc1)O2 (configuration not stated),75.3% (inactive)
5,O=C1/C(=C/C2=Cc3ccccc3OC2)SC(=S)N1c1ccc(F)cc1,112% (inactive)
6,O=C1Nc2c(ccc(Cl)c2Cl)/C1=C/c1ccccn1,50.6% (inactive)
7,COc1cc2c(c(OC)c1OC)-c1ccc(OC)c(=O)cc1[C@@H](NC(C)=O)CC2,-8.64% (active) and -2.19% (active)
8,C(=C\c1c[nH]c2ccccc12)/c1ccc2ccccc2n1,68.5% (inactive)
9,CC1(C)CC[C@]2(CO)CC[C@]3(C)[C@H](CC[C@@H]4[C@@]5(C)CC[C@H](O)C(C)(C)[C@@H]5CC[C@]43C)[C@H]2[C@H]1O,101% (inactive)
10,CCOc1ccc(/C=N\N2CCCCCC2)cc1OCC,111% (inactive)
11,C=C(C[n+]1ccccc1)[C@@H]1CC[C@]2(C(=O)OC)CC[C@]3(C)[C@H](CC[C@@H]4[C@@]5(C)CCC(=O)C(C)(C)[C@@H]5CC[C@]43C)[C@@H]12,7.22% (active)
12,CCN(C(=O)CN1CCN(c2cc3c(cc2F)c(=O)c(C(=O)O)cn3C2CC2)CC1)c1nc(-c2ccc(OC)cc2)cs1,60.9% (inactive)
13,COc1ccc(OC)c(/C=C/C(=O)c2c(C)nc3ccccc3c2/C=C/c2ccccc2)c1,60.5% (inactive)
14,CSc1nc2c(c(=O)n1C)N=C1c3ccccc3C(=O)C1C(c1ccccc1)N2 (configuration not stated),54.8% (inactive)
15,N#CC(=C1SCS1)[N+](=O)[O-],-4.62% (active)
16,COc1ccc(OC)c(-c2c(C#N)c(-c3cccs3)nc3c2c(-c2ccccc2)nn3-c2ccccc2)c1,104% (inactive)
17,Cc1c(C(=O)Nc2nc3ccccc3[nH]2)cnn1-c1ccccn1,112% (inactive)
18,CS(=O)(=O)c1ccc(-c2nn(-c3ccccc3)cc2/C=N/NC(=O)c2nc(N)n[nH]2)cc1,98.2% (inactive)
19,COc1ccc(C(=O)Nc2ncc(Cc3cccc(Cl)c3)s2)cc1OC,-1.51% (active)
20,CN(C)C(=O)c1cc2cnc(Nc3ccc(-c4csc5c(=S)cc(N6CCOCC6)oc45)cc3)nc2n1C1CCCC1,1.46% (active)
21,COc1ccc2nc3cc(Cl)ccc3c(N3CCN(c4nccc(Nc5ccc(Cl)cc5)n4)CC3)c2c1,82.8% (inactive)
22,O=S(=O)(Nc1ccc(Cl)c(C(F)(F)F)c1)c1ccc(-c2cnc(C3CC3)o2)cc1,-7.54% (active)
23,CCOC(=O)CNC1=C(Cl)C(=O)N(Cc2ccc(Cl)cc2)C1=O,105% (inactive)
24,COc1ccc(C2C3=C(COC3=O)N(CCO)c3cc4c(cc32)CCC4)cc1 (configuration not stated),7.26% (active)
25,C1CCCCNCCC1,98.6% (inactive)
26,c1ccc2cc(Cn3cc[n+](Cc4ccc5ccccc5c4)c3)ccc2c1,-23.7% (active)
27,CC1OC(OC2C(OC3CCC4(C)C(CCC5(C)C4CC=C4C6CC(C)(C)CCC6(CO)C(O)CC45C)C3(C)C)OC(C(=O)O)C(OC3OC(COC4OC(CO)C(O)C(O)C4O)C(O)C(O)C3O)C2O)C(O)C(O)C1O (configuration not stated),-80.5% (active)
